Screening data as filed in PubChem BioAssay.
Most compounds without a hit are left out; they make up all but 21% or so of the library.
FBPA Giardia inh: Giardia lamblia aldolase inhibition; purified Giardia FBPA; Potency, µM (series often up to 59.6 µM), for the others: top-dose activity, negative = inhibition, hits mostly inhibitors; hit rate 0.71% among 290,000; AID 2451; note: potency is the fitted concentration of half-maximal effect; % is set by controls: 0 for no effect and ±100 for the full control effect; nearly all actives have a fitted effect of over 55% in size
Target sequence (A8B2U2 whole entry, looked up): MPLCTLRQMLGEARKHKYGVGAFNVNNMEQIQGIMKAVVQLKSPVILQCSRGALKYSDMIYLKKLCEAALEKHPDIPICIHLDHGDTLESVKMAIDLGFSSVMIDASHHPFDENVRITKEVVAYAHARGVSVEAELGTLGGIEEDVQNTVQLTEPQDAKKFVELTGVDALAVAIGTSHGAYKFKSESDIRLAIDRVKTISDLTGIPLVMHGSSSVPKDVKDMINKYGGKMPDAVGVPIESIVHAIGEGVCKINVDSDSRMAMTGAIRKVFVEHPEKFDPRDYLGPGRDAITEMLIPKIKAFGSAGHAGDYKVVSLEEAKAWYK
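40 nM FBPA preincubated 10 min at RT with compound (up to 57.5 uM final), then substrate plus GAPDH/TPI/NAD/arsenate coupling and diaphorase/resazurin added. Fluorescence read after 20 min at RT, 525/598 nm.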
Pf growth 48h: inhibits P. falciparum growth in the first generation, 48 h; P. falciparum luciferase growth in erythrocytes, 48 h; Potency, µM (series often up to 28.7 µM), without a hit: at the highest dose activity change, negative = inhibition, most hits filed as inhibitors; hit rate 5.9% among 310,000; AID 504832; note: potency is the fitted concentration of half-maximal effect; % is set by controls: 0 for no effect and ±100 for the full control effect
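Luminescence readout; reporter = integrated firefly luciferase in P. falciparum. RBC culture at 2% hematocrit, 0.1% parasitemia final, 37 C/5% CO2; decreased signal taken as growth inhibition.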
NS1 function inh: inhibitors of influenza NS1 protein function; hit rate 0.4% among 270,000; Potency, µM (top dose mostly 46.1 µM), for inactives: at the top dose activity, positive = more growth; calls by dose curve; note: potency is the fitted concentration of half-maximal effect; actives are rising curves; nearly all actives have a fitted effect of over 50% in size
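Recovery from NS1-induced slow growth read by OD600 in budding yeast switched to galactose assay medium (pH 6.0, -URA) at 1:100 dilution. Compound 23 nl per well; the matching strain lacking NS1 serves as control.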
Shiga inhibitor: inhibitors of Shiga toxin in Vero cells; AID 2315; hit rate 9.2% among 290,000; inhibition, % at 38.7 µM; Vero cells, Shiga toxin protein synthesis inhibition reporter; in the data active = inhibition mostly above about 28%, no sharp cut-off; inactive = mostly below about 43%; note: 0% is about no effect
Pf growth 96h: inhibits malaria parasite growth, 96 h. hit rate 6.9% among 320,000. AID 504834. P. falciparum luciferase reporter growth, 96 h. Potency, µM (doses to about 28.7 µM), inactives show at the highest dose activity change, negative = inhibition, actives largely listed as inhibitors; note: potency is the fitted concentration of half-maximal effect; % is set by controls: 0 for no effect and ±100 for the full control effect
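Readout is luminescence from an integrated firefly luciferase in P. falciparum. Red cells, 2% hematocrit and 0.05% parasitemia final, were cultured with compound through two parasite generations (96 hours) at 37 C, 5% CO2.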
CHX counter: counter-screen hit for Shiga toxin inhibitors, cycloheximide. AID 2314. max response, %. cell reporter, cycloheximide protein synthesis inhibition counterscreen. hit rate 12% among 300,000; in the data active = max response mostly above about 13%, no sharp cut-off; inactive = mostly below about 14%; note: read at 38.3 µM for the half of the compounds with a filed dose; 0% is about no effect
Starred values were filed as active, the others as inactive; ? = inconclusive; / = not tested or not shown; ! = repeats disagree; [ ] = remark or other dose. Unless noted, calls come from the whole dose curve; as a rule, active = well fitted curve in the direction sought with a large enough effect; inconclusive = small, poorly fitted or top-dose-only effect, or another doubt; inactive = no such curve, though single readings can be large; an effect the other way counts as inactive or inconclusive.

SMILES	FBPA Giardia inh	Pf growth 48h	NS1 function inh	Shiga inhibitor	Pf growth 96h	CHX counter
Cc1ccccc1N1CCN(C(=O)CN2C(=O)c3ccccc3C2=O)CC1	2%	29%	-9%	198*	/	38*
Oc1[nH]c2ccccc2c1C=Nc1ccc2c(c1)OCO2	-6%	45%	-11%	68*	?	65*
O=C1c2ccccc2NC(c2ccncc2)N1c1ccccn1 (stereo not given)	9%	39%	-2%	-2	/	0
CCn1cc(CN2CCN(CCC(C)C)C(CCO)C2)c2ccccc21 (stereo not given)	11%	?	19%	-3	-18%	1
CCOc1ccc2c(c1)-c1c(ssc1=S)C(C)(C)N2C(=O)CSC1=NCCS1	5%	?	?	-2	1.7µM*	-6
Cn1c(SCC(=O)NC2CCCCC2)nnc1-c1cc2cc(Cl)ccc2o1	-1%	/	-1%	4	/	1
N#Cc1ccc(OCC(=O)N/N=C/C2CC=CCC2)cc1 (stereo not given)	3%	100%	/	-9	-19%	8
O=C(/C=C/c1cn(CC(O)CN2CCCCCC2)c2ccccc12)c1cccs1 (stereo not given)	-2%	12µM*	4%	-3	-9%	2
CC(/C=N/NC(=O)CSc1nnc(SCc2ccccc2)s1)=C\c1ccco1	?	-6%	?	6	?	14*
COc1ccc(NC(=O)CCc2nc3ccccc3[nH]2)cc1	3%	10%	/	21	-21%	11
CSc1nsc(SCC(=O)Nc2ccc(Br)cn2)n1	-3%	12%	-8%	78*	44%	28*
CCOC(=O)c1sc(SC)c2c1CCCC2=O	5%	45%	-6%	-5	27%	-2
O=C(O)C(Cc1cccs1)C(=O)O	/	/	-3%	/	/	/
O=C(Cc1ccccc1)Nc1ccc2oc(-c3ccncc3)nc2c1	-7%	-5%	-1%	33	-11%[5.75 µM]	15
COc1ccccc1CN(C)C(=O)c1ccc(COc2ccccc2)cc1	5%	2%	-41%	16	16%	11
CCCn1c(/N=C/c2c[nH]c3ccccc23)nc2ccccc21	-2%	33%	-13%	12	33%	42*
COCCn1c(=O)c(CCc2ccccc2)nc2cnc(OCc3ccccc3)nc21	4%	/	/	/	/	/
Cc1ccc(C(=O)N/C(=C\c2cccs2)C(=O)NCCCn2ccnc2)cc1C	4%	6%	5%	-25	15%	-5
N#C/C(=N/Nc1ccccc1F)C(=N)N1CCOCC1	-11%	68%	1%	37	115%	34*
COc1ccc(OCc2nnc(SCC(=O)N3CCCCC3)o2)cc1	13%	4%	-12%	-7	12µM*	0
O=C1CC(C(=O)N2CCCc3ccccc32)CN1c1ccc(F)cc1 (stereo not given)	-3%	7%	10%	75*	?	25*
O=C(CSc1n[nH]c(-c2ccccc2)n1)NC1CCCCC1	-29%	26%	-1%	22	-18%	11
CCCCNC(=S)N=Nc1c(O)n(Cc2ccccc2)c2ccccc12	0%	13µM*	13%	-12	10µM*	-1
COc1ccccc1C(=O)NC(=O)CSc1nnc(C)s1	/	0%	8%	16	15%	-1
Clc1ccccn1	/	25%	/	/	?	/
SMILES	FBPA Giardia inh	Pf growth 48h	NS1 function inh	Shiga inhibitor	Pf growth 96h	CHX counter
Cn1cccc1C(=O)OCC(=O)Nc1ccc2c(c1)OCO2	-1%	250%	4%	64*	240%	33*
COc1ccc(C2C3C=CCC(c4cccc(-c5ccc(C)cc5)c4)C3C(=O)N2Cc2ccccc2)cc1Cl (stereo not given)	-2%	12µM*	-12%	-5	?	-8
O/C(=C\c1nc2ccccc2[nH]1)c1cccs1	?	?	-68%	87*	?	28*
Cc1ccc(-c2nc3ccccc3c(=O)n2-c2c(C)n(C)n(-c3ccccc3)c2=O)cc1	7%	12%	1%	13	0%	-1
COCC(=O)Nc1ccc(C)c(Cl)c1	3%	19%	-7%	8	/	5
N/C(Cc1ccc([N+](=O)[O-])cc1)=N\OC(=O)CC1CCCCC1	3%	13µM*	-52%	-1	?	-2
CC(C)(C)c1ccc(OCCC(=O)Nc2cccc(S(=O)(=O)NC3=NCCCCC3)c2)cc1	/	12µM*	/	/	?	/
CN(C)S(=O)(=O)c1ccc(N2CCCC2)c(C(=O)NNC(=O)c2ccc(F)cc2)c1	/	-21%	/	/	-29%	/
C=CCCC(=O)Nc1nc(C)c(-c2csc(Nc3cc(Cl)ccc3OC)n2)s1	0%	?	28%	-18	?	-2
COc1ccc(CNC(=O)C(C)n2nc(C)c3c(C)n(-c4ccc(C)cc4)nc3c2=O)cc1 (stereo not given)	15%	13µM*	-2%	-5	-2%	3
Cc1ccc(OCC(=O)Nc2cc(S(=O)(=O)N3CCCCC3)ccc2N2CCN(C)CC2)c(C)c1	/	2.3µM*	/	/	1.5µM*	/
O=C(CN1CCCCCC1)N1c2ccccc2Sc2ccccc21	1%	?	2%	12	?	-3
Cc1cccc(N(Cc2ccccc2)C(=O)c2ccc(CS(C)(=O)=O)cc2)c1	/	-17%	-4%	-10	?	-3
CC1(C)CC(=O)c2cc(OCC(=O)NCc3cccnc3)ccc2O1	2%	0%	5%	-3	13µM*	-3
O=C(c1ccc(OCCCc2cnc[nH]2)cc1)C1CC1	-2%	/	/	80*	/	35*
COc1cccc(C(=O)/C=C/Nc2ccc(S(=O)(=O)Nc3ccc(C(C)=O)cc3)cc2)c1	0%	10µM*	5%	91*	13µM*	51*
Cc1ccc(N2CC(C(=O)Nc3nnc(SCC(N)=O)s3)CC2=O)cc1 (stereo not given)	-6%	4%	3%	-10	-3%	1
CCc1nnc(NS(=O)(=O)c2ccc(N=Cc3c(C)[nH]n(-c4ccc(C)c(C)c4)c3=O)cc2)s1	-1%	5%	-2%	10	-16%	12*
CC(C)(C)C1CCc2sc(-c3nnc(CCl)o3)cc2C1 (stereo not given)	5%	13µM*	/	72*	?	32*
CC1(C)Cc2c(cnn2-c2ccccc2)C(=O)/C1=N\NC(=O)c1ccccc1O	-9%	?	-74%	32	/	16*
COc1ccc(CCNC(=O)C2(c3ccccc3)CC2)cc1	/	10%	-14%	2	-16%	-2
CCN(CC(=O)Nc1ccc(OC)cc1)C(=O)c1ccc(N2C(=O)CCC2=O)cc1	/	-3%	/	/	-12%	/
O=c1c2c3c(sc2nc(NCCOCCO)n1Cc1ccco1)CCCCC3	-12%	?	10%	3	?	-1
C=CCOC(=O)NC(CC(=Nc1ccc(OC)cc1)C(=O)OC)c1ccccc1 (stereo not given)	-4%	/	/	/	/	/
C=CCOc1cccc(/C=C/c2nc3ccccc3c(=O)[nH]2)c1	-21%	/	2%	71*	-69%	41*
COc1ccccc1CNC(=O)COC(=O)c1ccc(C)c(S(=O)(=O)N2CCCCC2)c1	/	14%	16%	12	-2%	-2
O=C(COc1ccc(Br)cc1)N1CCC(c2ccccc2)C1 (stereo not given)	0%	-2%	-25%	75	-1%	23*
O=C(c1ccccc1)N1CCN(C(=O)c2cc3ccccc3oc2=O)CC1	/	-6%	7%	4	3%	-9
